Consider 101 compounds from PubChem BioAssay AID504834 (National Center for Advancing Translational Sciences (NCATS), 2011).

The whole screen tested about 320,000 compounds, of which about 22,000 (6.9%) were called active. About 27% were inconclusive and are not listed. Calls follow the shape of the dose curve; as a rule, active = well fitted inhibition curve with a large enough effect; inconclusive = small, poorly fitted or top-dose-only effect, or another doubt; inactive = no such curve, though single readings can be large or run the other way. What follows is part of a selection rich in actives, with near analogues and random picks from the rest. A call without a number means that no potency is given here.
Potency is read from the fitted curve at half-maximal effect.

A short description of this test: Primary qHTS for delayed death inhibitors of the malarial parasite plastid, 96 hour incubation. The following applies: P. falciparum luciferase reporter growth; series mostly up to 28.7 µM. In short, it runs like this:
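Cell-based qHTS: luciferase-tagged P. falciparum in erythrocytes (2% hematocrit, 0.05% parasitemia final) incubated with compounds for 96 hours, 37 C, 5% CO2; luciferase detection reagent then added and luminescence measured.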
A general note: Quantitative high-throughput screening tests each substance at several concentrations.
Regarding `CCn1cc(CN2CCC(n3nccc3NC(=O)CCCc3ccccc3)CC2)c(C)n1`, the Potency entry is “inactive”. Then `CCn1ccnc1CN(C)C(=O)c1cc(COc2ccc(-n3cncn3)cc2)on1`, with “inactive”; and `Cc1cccc(OCCC(=O)Nc2ccccc2C(N)=O)c1`, with “inactive”; and `COc1cccc(NC(=O)Cn2c3ccccc3c3nc4n(c(=O)c32)CCS4)c1`, with “inactive”. The value for `Cc1nc(COc2cc3oc(=O)cc(C)c3cc2Cl)cs1` was “inactive”; that for `CCOc1ncccc1C(=O)Nc1ccc(S(=O)(=O)Nc2nc(C)cc(C)n2)cc1` was “inactive”.

Consider `CCOC(=O)CN(Cc1ccc(OC)c(OC)c1)S(=O)(=O)c1ccc(OC)cc1`, for which the Potency is 9.28 µM (active).

In the case of `Cc1cn([C@H]2CC(F)[C@@H](CO)O2)c(=O)[nH]c1=O` (stereo partly specified), the Potency entry was “inactive”.

`CCN(CC)C(=O)CC1(c2ccccc2OC)CCOC(C(C)C)C1` (stereo unspecified): the Potency is 11.7 µM (active). The value for `CN1CCC(=O)N([C@H](CO)Cc2ccccc2)CC1` was “inactive”. Regarding `CCOC(=O)c1ccccc1CN1C(=O)c2ccccc2S1(=O)=O`, the Potency result is “inactive”. Then `CCC1CCCCN1C(=S)Nc1ccc(S(=O)(=O)Nc2ncccn2)cc1` (stereo unspecified), with 10.4 µM (active); and `CCOC(=O)N1CCN(Cc2nc3cc(NC(=O)CC)ccc3n2CC)CC1`, with “inactive”.

With `C/C(=N\NC(=S)NC1CCCCC1)c1ccc(C)o1`, the Potency is 4.65 µM (active). Turning to `Cc1cc(C(=O)N/N=C\C(Br)=C\c2ccccc2)c(C)o1`, the Potency result was “inactive”. As to `S=C(Nc1cccc(Cl)c1)Nc1ccc2c(c1)OCCO2`, the Potency entry was “inactive”. The value for `COCCN1CCN(C(=O)c2cc(COc3ccc(F)cc3Cl)on2)CC1` was “inactive”; that for `Clc1ccc2nc3c(c(-c4ccccc4)c2c1)CNCC3` was 13.1 µM (active).

As to `CC(C)Oc1ccc(C(CC(=O)N2CCOCC2)C(C)C)cc1` (stereo unspecified), the Potency entry was “inactive”. As for `CCOC(=O)C1CCN(C(=O)Nc2cccc(OC)c2)CC1`, the Potency result is “inactive”. Take `CCc1ccccc1NC(=O)Cc1cn(C)c2ccccc12`: the Potency was 13.1 µM (active). `CCn1c(=O)c(=O)n(CC)c2cc(N3CCCCC3)c(NC(=O)c3ccc(Cl)cc3)cc21`: the Potency entry is “inactive”. Then `CC1CCC(NC(=O)C2c3ccccc3C(=O)N2Cc2ccc3c(c2)OCO3)CC1` (stereo unspecified), with “inactive”; and `COc1ccc(S(=O)(=O)Nc2ccccc2C(=O)N2CCCC2)cc1C`, with “inactive”; and `CCOC(=O)c1cc2n(c1N)-c1ccccc1C2=O`, with “inactive”.

For the compound `COc1ccc(COC(=O)NC(C(=O)O)c2ccccc2)cc1` (stereo unspecified), the Potency result is “inactive”.

On to `COc1cccc(CNS(=O)(=O)c2csc(C(N)=O)c2)c1`, for which the Potency entry is “inactive”.

For `COc1ccc(NC(=O)CC2C(=O)NC3CCCCC3N2C(=O)c2ccc(F)cc2)cc1` (stereo unspecified), the Potency entry is “inactive”.

On to `CNC1(c2nnnn2-c2c(C)cccc2C)CCOC(C)(C)C1` (stereo unspecified), for which the Potency entry is “inactive”.

With `COc1ccccc1NC(=O)CSc1nnc(Cn2nnc(-c3ccccc3)n2)n1-c1ccccc1`, the Potency was 7.38 µM (active). Then `COc1ccc(C(=O)CCC(=O)Nc2ccc(Cl)cc2)cc1`, with “inactive”; and `CC(C)(O)C#Cc1ccc(CN2CCC(CO)(CCc3ccccc3)CC2)cc1`, with “inactive”; and `Cc1ccc(-n2ncc3c(=O)n(-c4ccc(C)c(C)c4)c(-c4ccco4)nc32)cc1`, with 9.28 µM (active).

On to `CC1(C)CC(=O)C(CC(=O)N2CCC(Cc3ccccc3)CC2)C(=O)C1`, for which the Potency result was “inactive”. Then `Cc1cnc(C(=O)OCc2c(C)cc(C(C)(C)C)cc2C)cn1`, with “inactive”. The value for `Cc1ccc(CC2C(=O)N(c3ccc(F)cc3)C(=O)C2C)cc1` (stereo unspecified) was “inactive”; that for `CCCC(O)(c1ccc(OC)cc1)C(CN(C)C)c1ccccc1` (stereo unspecified) was 14.7 µM (active); that for `CCOC(=O)CSc1ncc(-c2cccc(Cl)c2)cn1` was “inactive”. In the case of `O=C(c1ccc(-n2cnnn2)cc1)N1CCN(C(c2ccccc2)c2ccccc2)CC1`, the Potency is 4.65 µM (active). Then `Cc1c2cnn(CC(=O)NCCCN3CC(C)CC(C)C3)c(=O)c2c(C)n1Cc1ccc(Cl)cc1` (stereo unspecified), with “inactive”; and `O=C(Nc1ccccc1)Nc1ccc(C(F)(F)F)cn1`, with “inactive”; and `COC(=O)CSc1ncnc2c1cnn2-c1ccc(C)cc1C`, with “inactive”.

For the compound `Cc1cc(C(=O)COC(=O)c2cccs2)c(C)n1-c1c(C)n(C)n(-c2ccccc2)c1=O`, the Potency result is “inactive”.

As to `CC1(c2ccc3ccccc3c2)NC(=O)N(CC(N)=O)C1=O` (stereo unspecified), the Potency entry is “inactive”. On to `Cc1ccc(C(=O)NCCN2CCOCC2)cc1C`, for which the Potency is 7.38 µM (active). As to `O=C(Nc1ccc(S(=O)(=O)Nc2ncccn2)cc1)C12CC3CC(CC(C3)C1)C2`, the Potency result is “inactive”. For `O=C(NCc1cccs1)c1ccc(CS(=O)Cc2ccccc2Cl)o1` (stereo unspecified), the Potency result was “inactive”. The value for `O=C(NCCS(=O)(=O)NCc1ccc(Cl)cc1)c1ccccc1` was “inactive”. Take `CCc1nccn1S(=O)(=O)c1cccc([N+](=O)[O-])c1`: the Potency entry was “inactive”. Then `Cc1oc(-c2ccccc2Cl)[n+]([O-])c1C`, with “inactive”. Then `O=C(/C=C/c1ccco1)NC(=S)N1CCCCC1`, with “inactive”; and `C=CCn1c(=NC(=O)c2ccc(S(=O)(=O)N3CCCC3)cc2)sc2cc(NC(C)=O)ccc21`, with 0.928 µM (active); and `CC(C)C(NC(=O)c1c(F)cccc1F)C(=O)NCc1ccncc1` (stereo unspecified), with “inactive”.

Regarding `O=C(O)CN1c2cccc3cccc(c23)S1(=O)=O`, the Potency entry was “inactive”. Take `COCCN(C(=O)CCC(=O)Nc1nccs1)C(C(=O)NCCC(C)C)c1ccc(F)cc1` (stereo unspecified): the Potency result is “inactive”.

As for `O=C(COC(=O)/C=C/c1ccc2c(c1)OCO2)NC1CCS(=O)(=O)C1` (stereo unspecified), the Potency result is “inactive”. As for `CC1CC(C)(C)n2c(O)c(N=NC(N)=S)c3cccc1c32` (stereo unspecified), the Potency entry was “inactive”. Then `CCN(CC)CCOC(=O)c1cc2cc(COC)ccc2o1`, with “inactive”. The value for `Cc1ccsc1C(=O)N[C@@H](C)c1nnc2ccccn12` was “inactive”; that for `CCCN1CCN(CCCNC(=O)CN2C(=O)COc3ccccc32)CC1` was “inactive”; that for `COc1cc(C(=S)NC2CCCCC2)ccc1O` was 4.15 µM (active). On to `Cc1cc(=O)n2[nH]c(-c3cccc(Cl)c3)cc2n1`, for which the Potency result is “inactive”. Then `CCn1c(SCC(=O)Nc2ccc3c(c2)OCCO3)nnc1C(C)C`, with “inactive”; and `S=C(NCc1ccc(Cl)cc1)NC1CCCCC1`, with “inactive”. Then `Cc1nn(CCOc2ccc(Br)cc2)c(C)c1[N+](=O)[O-]`, with 13.1 µM (active). Then `CCc1nn(CCCC(=O)Nc2ccc(C)cc2C)c(=O)c2cc3occc3n12`, with “inactive”. As for `COc1ccc(C2(C)NC(=O)N(CC(=O)c3ccc4c(c3)OCO4)C2=O)cc1` (stereo unspecified), the Potency entry was “inactive”.

For the compound `CC1CCCCC1NC(=O)CSc1nnc(-c2ccncc2)n1CCCN(C)C` (stereo unspecified), the Potency entry is “inactive”. `CC1C(=O)Nc2ccc(S(=O)(=O)N3CCN(c4ccccc4F)CC3)cc2NC1=O` (stereo unspecified): the Potency result is “inactive”. The value for `CC(CCc1ccccc1)NC(=O)c1cnc(Cl)c(Cl)c1` (stereo unspecified) was “inactive”; that for `COc1ccc(Cl)cc1NC(=O)NCC1CCN(Cc2ccccc2F)CC1` was “inactive”; that for `Cc1nc2ccccc2nc1N/N=C/c1ccc(O)cc1O` was 2.94 µM (active).

As for `CC1CCN(C(=O)COC(=O)CCC(=O)c2cccs2)CC1`, the Potency entry is “inactive”. Then `FC(F)(F)Oc1ccc(-c2cn3cccnc3n2)cc1`, with “inactive”; and `CCOC(=O)c1ccccc1NC(=O)COC(=O)CCC(=O)N1CCOCC1`, with “inactive”; and `Cc1c(CNCCc2ccccc2)c(C(=O)O)c(C)n1-c1ccccc1`, with “inactive”. Then `CC1=C(C(=O)OC2CCCCC2)C(c2ccccc2F)NC(=O)N1` (stereo unspecified), with “inactive”.

Regarding `C=C(C)Cn1c(N2CCN(CC)CC2)nc2c1c(=O)[nH]c(=O)n2C`, the Potency was 2.33 µM (active). `COc1ccc(NS(=O)(=O)c2cccc(C(=O)NCCc3ccc(S(N)(=O)=O)cc3)c2)cc1`: the Potency result was “inactive”. Turning to `Cc1ccc2c(c1)N(CC(=O)NCCc1ccc(Cl)cc1)C(=O)c1cccnc1O2`, the Potency was 10.4 µM (active). Then `COc1ccccc1OCCNC(=O)C(CCSC)NC(=O)COc1ccccc1` (stereo unspecified), with “inactive”.

For the compound `COc1cccc(NC(=O)CN2CCN(CC(=O)Nc3ccccc3Cl)CC2)c1`, the Potency result is “inactive”. For the compound `CC(=O)NCC(=O)N1CCC(n2nccc2NC(=O)CCCc2ccccc2)CC1`, the Potency result was “inactive”. For the compound `CC(=O)Nc1ccc(-c2csc(NC=C3C(=O)OC(C)(C)OC3=O)n2)cc1`, the Potency entry was “inactive”.

Regarding `Cc1ccc(S(=O)(=O)N2[C@@H](c3ccccc3F)C(C(=O)O)=CC[C@H]2c2ccc(Cl)cc2)cc1`, the Potency entry was “inactive”. The value for `COc1ccc(CNC(=O)c2ccc3oc(C(C)C)nc3c2)cc1` was “inactive”. The value for `COc1ccc(CNc2ncnc3ccccc23)cc1` was “inactive”; that for `O=C(Nc1cccc(-c2cccc(Cl)c2)c1)C1CCN(C2CCC2)CC1` was 10.4 µM (active). The value for `NC(=S)Nc1c(Cl)cccc1Cl` was “inactive”; that for `O=C(OCC(=O)N1CCOCC1)c1ccc2ccccc2c1` was “inactive”. For `Cc1cc(NC(=O)Nc2ccc(Cl)cc2)n(-c2ccccc2)n1`, the Potency result is “inactive”. The value for `Cc1noc(/C=C/c2ccco2)c1S(=O)(=O)N1CCC(C(=O)N2CCc3ccccc32)CC1` was “inactive”; that for `Cc1cccc(N2C(=O)N3[C@H](c4ccc(F)cc4)[C@@H]4C(=O)N(C5CCCCC5)C(=O)[C@@H]4[C@]3(Cc3ccccc3)C2=O)c1` was 13.1 µM (active); that for `Nn1c(SCC(=O)Nc2nccs2)nnc1-c1ccco1` was “inactive”. The value for `COc1ccc(CCNC(=O)COc2ccc3c(c2)OCO3)cc1` was “inactive”; that for `COc1cccc(N(CC(=O)NC2CCCCCC2)S(=O)(=O)c2ccccc2)c1` was 13.1 µM (active). Then `O=C(CSc1nc(=O)n2ccccc2n1)Nc1ccc2c(c1)OCCO2`, with “inactive”; and `N#Cc1ccc(S(=O)(=O)NCC(=O)OCC(=O)NCCc2ccccc2)cc1`, with “inactive”.

On to `N#CC1(NC(=O)COC(=O)CSc2ccc(F)cc2)CCCCC1`, for which the Potency entry is “inactive”.

In the case of `Cc1c(C(C)(C)O)[nH]c2ccc(C#N)cc12`, the Potency entry was “inactive”. For `COc1ccc(OC)c(NC(=O)CN(C)CCOc2ccc(Br)cc2)c1`, the Potency entry was “inactive”.
